Drawing on PubChem BioAssay (NCATS), this text covers Potency and activity (max response) for 14 molecules.

The nature of test [1]: Viability qHTS for spleen associated tyrosine kinase inhibitor (SYKi) naive MV4-11 cells (AID 1963823). Further: nearly all actives have a fitted effect of over 40% in size. In outline:
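Luminescence from CellTiter-Glo, developed 10 min at room temperature, gave viability of MV4-11 cells never exposed to SYK inhibitor. Cells (500/well) had been incubated with compounds for 72 hr under standard culture conditions.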

The nature of test [2]: Viability qHTS for spleen associated tyrosine kinase inhibitor (SYKi) drug resistant MV4-11 cells (AID 1963824). Further: nearly all actives have a fitted effect of over 35% in size. In short, it runs like this: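 SYK-inhibitor-resistant MV4-11 AML cells were seeded at 500 per well onto compound and cultured 72 hours (37 °C, 5% CO2). CellTiter-Glo was then added, and after 10 min at room temperature, luminescence gave viability.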
A short description of test [3]: Quantitative highthroughput screen to assess conditional lethalithy of NOMO1 cells grown in RPMI1640 with untreated serum (RPMI+s) (AID 1963876). Further: nearly all actives have a fitted effect of over 35% in size.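 On Viability: 100% = DMSO wells and 0% = empty wells without cells.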 In outline: (§1)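 Each medium arm—HPLM with 10% dialyzed FBS, or RPMI1640 with 5 mM glucose and 10% untreated or dialyzed FBS—was screened against an 11-point, 3-fold compound titration for 48 h at 37 °C, with CellTiter-Glo luminescence as endpoint.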

The nature of test [4]: Quantitative highthroughput screen to assess conditional lethalithy of NOMO1 cells grown in RPMI1640 with dialyzed fetal bovine serum (RPMI+ds) (AID 1963877). Further: nearly all actives have a fitted effect of over 30% in size.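 On Viability: series mostly up to about 46 µM; 100% = DMSO control wells and 0% = empty wells.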 In short, it runs like this:
as §1

A short description of test [5]: Quantitative highthroughput screen to assess conditional lethalithy of NOMO1 cells grown in Human Plasma-Like Medium with dialyzed fetal bovine serum (HPLM+ds) (AID 1963878). Further: nearly all actives have a fitted effect of over 35% in size.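 On Viability: 100% = DMSO wells and 0% = empty wells on each plate.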 In outline:
as §1

Test [6] is described as follows: Quantitative highthroughput screen to assess conditional lethalithy of SEM cells grown in Human Plasma-Like Medium with dialyzed fetal bovine serum (HPLM+ds) (AID 1963882). Further: nearly all actives have a fitted effect of over 35% in size. On Viability: series mostly up to about 46 µM. In short, it runs like this:
as §1

The nature of test [7]: Quantitative highthroughput screen to assess conditional lethalithy of SEM cells grown in RPMI1640 with unreated serum (RPMI+s) (AID 1963883). Further: nearly all actives have a fitted effect of over 35% in size.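 On Viability: 100% = DMSO wells and 0% = empty wells without cells.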 In short, it runs like this: as §1
The nature of test [8]: Quantitative highthroughput screen to assess conditional lethalithy of SEM cells grown in RPMI1640 with dialyzed fetal bovine serum (RPMI+ds) (AID 1963884). Further: nearly all actives have a fitted effect of over 35% in size.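 On Viability: series mostly up to about 46 µM; 100% = DMSO control wells and 0% = empty wells without cells.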 In outline:
as §1

A short description of test [9]: Cellular viability qHTS for adrenocortical cancer (ACC) cell line SW-13 (AID 1963989). Further: nearly all actives have a fitted effect of over 65% in size.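 On activity (max response): cells grown in serum-free medium with ITS supplement; on the % scale 0 is the no-effect control and ±100 the full control effect.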 Conditions: SW-13 ACC cells viability, CellTiter-Glo, 48 h; activity (max response): stronger effect = lower value. In short, it runs like this:
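Viability was read as CellTiter-Glo luminescence after 48 h compound treatment (up to 46 uM final) of SW-13 cells grown serum-free; titration curves were fit with a four-parameter logistic model to give IC50 and efficacy.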
For orientation: In qHTS, concentration-response curves come from the screen itself.

Test [10] in a line: Cellular viability qHTS for adrenocortical cancer (ACC) cell line NCI-H295R (AID 1963990). Further: nearly all actives have a fitted effect of over 60% in size. In outline:
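CellTiter-Glo ATP luminescence, read 48 h after compound addition, measured viability of NCI-H295R adrenocortical cells grown serum-free with ITS. Final concentrations spanned up to 46 uM. Data normalized to DMSO and doxorubicin, fitted for IC50 and maximal response.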

The nature of test [11]: Quantitative highthroughput screen to assess conditional lethalithy of P12 Ichikawa cells grown in RPMI1640 with dialyzed fetal bovine serum (RPMI+ds) (AID 1963880). Further: nearly all actives have a fitted effect of over 35% in size.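 On Viability: 100% = DMSO wells and 0% = empty wells on each plate.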 Conditions: Potency: P12-Ichikawa viability. In short, it runs like this: as §1
Test [12] is described as follows: Quantitative highthroughput screen to assess conditional lethalithy of P12 Ichikawa cells grown in RPMI1640 with untreated serum (RPMI+s) (AID 1963881). Further: nearly all actives have a fitted effect of over 35% in size.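 On Viability: series mostly up to about 46 µM; 100% = DMSO wells and 0% = empty wells without cells.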 To be noted: Potency: viability. In outline:
as §1

Values joined by “and” are separate entries in the source; they are usually repeats but may differ in a detail not shown here. Equal entries are not always repeated. Records with an inconclusive call do not appear. The source holds several records for some structures; these can differ, active in one and inactive in another. Active and inactive are the calls of the source. The call rests on the fitted dose curve; in most records, active means well fitted curve in the direction sought with a large enough effect; inconclusive means small, poorly fitted or top-dose-only effect, or another doubt; inactive means no such curve, though single readings can be large; an effect the other way counts as inactive or inconclusive.
Potency means the concentration at half of the fitted maximal effect.

As to `O=C(O)C1=CC(O)C(O)[C@H](O)C1` (some centres undefined), the Potency entry in [1], in [2], in test [3], in test [4], in test [5] and in test [6] was “inactive” each time. Besides, the Potency entry in test [7], in test [8] and in [10] was “inactive” in each case. The activity (max response) in [9] was -8.83% (inactive).

Regarding `COC(c1ccccc1)(c1ccccc1)[C@H](Oc1nc(C)cc(C)n1)C(=O)O`, the Potency entry in [1], in test [2], in [3], in test [4], in test [5] and in test [10] was “inactive” throughout.

In the case of `O=C(c1ccc(F)cc1)N1CCC[C@H](c2nc(-c3ccc(F)cc3)no2)C1`, the results for the Potency in [1] and in [2] were 20.9 µM (active) and 11.8 µM (active), respectively. The Potency result in test [3], in [4], in test [5], in test [6], in test [7] and in test [8] was “inactive” each time. The activity (max response) in [9] was -11.7% (inactive).

Consider `O=C1CCCC2=C1C(c1[nH]ncc1Cl)N=C(Nc1nc3ccccc3o1)N2` (centres undefined), for which the Potency in test [1] was 8.33 µM (active); in test [2], 14.6 µM (active) and 13.2 µM (active); in test [5] it was 18.7 µM (active). For the same molecule, the Potency result in [3], in [4], in [6] and in [10] was “inactive” in each case. Moreover, in test [9], the activity (max response) was -9.4% (inactive).

Turning to `CO[C@@H]1C(N(C)C(=O)c2ccccc2)C[C@H]2O[C@]1(C)n1c3ccccc3c3c4c(c5c6ccccc6n2c5c31)C(=O)NC4=O` (some centres undefined), the Potency was 0.148 µM (active) in [1]; 0.332 µM (active) in test [2]; 14.8 µM (active) in test [3]; 14.8 µM (active) in [4]; 9.35 µM (active) in test [5]; 4.69 µM (active) in test [6]. The Potency in [7] is 1.87 µM (active); in test [8], 3.72 µM (active). In addition, in test [10], the Potency entry was “inactive”.

With `Cn1cc(CNCC2CCN(c3ncc(C(=O)NO)cn3)CC2)c2ccccc21`, the Potency in [1] was 0.0661 µM (active); in [2], 0.0166 µM (active); in [3], 0.372 µM (active); in [4], 0.332 µM (active); in test [5] it was 0.296 µM (active); in [6], 0.132 µM (active). Moreover, the figures for the Potency in test [7], in test [9] and in [10] were 0.148 µM (active), 1.26 µM (active) and 0.794 µM (active), respectively.

With `O=C(c1ccc(Nc2nccc(-c3cc4ccccc4s3)n2)cc1)N1CCC(N2CCCC2)CC1`, the Potency was 920 nM (active) and 468 nM (active) in [1]; 1.64 µM (active) and 731 nM (active) in [2]; 26.4 µM (active) in [3]; 26.4 µM (active) in [4]; 13.2 µM (active) in [5]; 16.6 µM (active) in [11]. Moreover, the Potency in [12] was 23.5 µM (active); in [6] it was 7.43 µM (active); in test [7] it was 9.35 µM (active); in [8], 9.35 µM (active); in test [9], 6.31 µM (active).

Turning to `O=C(O)c1ccc(-c2c[nH]c3ncc(-c4ccccc4)cc23)cc1C1CCCC1`, the Potency in [1] was 1.18 µM (active); in [2], 651 nM (active) and 2.35 µM (active); in [11] it was 6.62 µM (active). The Potency result in test [3], in test [4], in test [5] and in test [10] was “inactive” throughout.

Consider `CCN(CC)C(=S)SSC(=S)N(CC)CC`, for which the Potency is 1.57 µM (active) in test [1]; 1.4 µM (active) and 5.31 µM (active) and 833 nM (active) in test [2]; 2.96 µM (active) in [3]; 2.96 µM (active) in test [4]; 3.32 µM (active) in test [5]; 2.96 µM (active) in test [11]. For the same molecule, the Potency in [12] was 2.96 µM (active); in test [6] it was 0.833 µM (active); in test [7], 1.05 µM (active); in test [8] it was 0.662 µM (active); in test [9], 16.4 µM (active) and 25.1 µM (active); in [10], 44.7 µM (active).

Take `O=c1c(O)c(-c2ccc(O)c(O)c2)oc2cc(O)cc(O)c12`: the Potency in test [1] is 23.7 µM (active) and inactive; in test [2], “inactive and 16.4 µM (active)”. The Potency entry in [3], in test [4], in test [5], in test [12] and in test [6] was “inactive” each time. The activity (max response) in [9] is -23.2% (inactive) and 14.3% (inactive).

As to `COc1ccc(-c2oc3c(CC=C(C)C)c(O)cc(O)c3c(=O)c2O)cc1`, the results for the Potency in test [1] and in [2] were 8.33 µM (active) and 13.2 µM (active), respectively. Also, the Potency result in [3], in test [4], in [5], in [11], in [6] and in [8] was “inactive” each time. Also, in [10], the Potency result was “inactive”. The activity (max response) in test [9] is -11% (inactive).

Consider `O=C(CCN1CCN(C(=O)OCc2cc(Cl)cc(Cl)c2)CC1)c1ccc2[nH]c(=O)oc2c1`, for which the Potency is 20.6 µM (active) and 8.33 µM (active) in test [1]; 16.6 µM (active) in test [2]. The Potency result in test [3], in test [4] and in [5] was “inactive” in each case. Also, in test [9], the activity (max response) was -15.7% (inactive).

Regarding `Cc1cc([C@@H](C)Nc2ccccc2C(=O)O)c2nc(N3CCOCC3)cc(=O)n2c1`, the Potency in test [1] was 5.01 µM (active) and 5.25 µM (active); in test [2], 7.08 µM (active) and 5.25 µM (active); in [3] it was 13.6 µM (active); in [4], 12.1 µM (active); in test [5] it was 8.55 µM (active); in test [6] it was 13.6 µM (active). For the same molecule, the Potency is 10.8 µM (active) in [7] and 9.59 µM (active) in test [8].

Regarding `COc1cccc(OC)c1-c1cc(C(=O)NC2(C(=O)O)C3CC4CC(C3)CC2C4)nn1-c1ccnc2cc(Cl)ccc12` (centres undefined), the Potency in [1] was 9.34 µM (active); in test [2] it was 5.9 µM (active). The Potency result in [3], in [4], in test [5], in test [11], in test [12] and in test [6] was “inactive” each time. For the same molecule, the Potency result in [7] and in test [8] was “inactive” throughout. The activity (max response) in test [9] was -4.12% (inactive).
